{
  "source": "PubChem BioAssay AID463173",
  "about": "(ICCB-Longwood Screening Facility, Harvard Medical School, 2010)",
  "note": "Screen size: about 52,000 compounds; about 4,300 (8.3%) were called active. This is one part of a sample in which actives are shown more often than they occur. A number with no mark means an inactive call. Rule as the data show it: active = survival mostly below about 52% (no sharp cut-off); inactive = mostly above about 56%.",
  "data": [
    {"tested_on": "DeltatarO mutant", "assay": "S. aureus survival, RN4220 and DeltatarO strains – OD600, teichoic acid synthesis inhibitors, primary screen (AID 463173)", "details": "S. aureus RN4220 wild type/DeltatarO growth, OD600, 18 h, hits give low values, screened at 18.75 µg/mL (by protocol)", "values": [
      {"smiles": "COc1cc(NS(=O)(=O)c2cc(Br)cc3c2N(C(=O)C2CC2)CC3)cc(OC)c1", "survival": "99%"},
      {"smiles": "CCOc1ccc(NC(=O)N(C)CCc2c(C)nn(C)c2C)cc1", "survival": "74%"},
      {"smiles": "Cc1cc(Cl)ccc1NC(=O)c1cccc(NC(=O)N2CCSc3ncccc32)c1", "survival": "74%"},
      {"smiles": "O=C(Nc1ccc(Cl)cc1F)c1cc(S(=O)(=O)NCc2ccc3c(c2)OCO3)ccc1F", "survival": "77%"},
      {"smiles": "CCC(=O)N1CCc2cc(Br)cc(S(=O)(=O)NCCc3ccc(C)cc3)c21", "survival": "85%"},
      {"smiles": "COc1ccc(NC(=O)c2sc3nc4n(c(=O)c3c2C)CCC4)cc1Cl", "survival": "108%"},
      {"smiles": "CCc1ccc(N(CC)C(=O)Cn2c(=O)oc3ccccc32)cc1", "survival": "70%"},
      {"smiles": "Cc1ccccc1C(=O)n1nc(-c2cccnc2)nc1NCc1ccc(F)cc1", "survival": "48%"},
      {"smiles": "CC1=C(C(=O)Nc2ccc(C)cc2C)C(c2ccc(O)cc2)n2nc(SCC(=O)c3ccc(C)cc3)nc2N1", "note": "(configuration not stated)", "survival": "125%"},
      {"smiles": "COc1ccc(/C=C/C(=O)Nc2sc(C)c(C)c2C(=O)O)cc1", "survival": "60%"},
      {"smiles": "O=C1CN(C(=O)c2ccccc2)C(c2ccc(F)cc2)c2cc(Br)ccc2N1", "note": "(configuration not stated)", "survival": "60%"},
      {"smiles": "CC1=C(C(=O)Nc2ccc(C)cc2C)C(c2cc(Br)ccc2F)n2ncc(C(=O)Nc3ccc(C)cc3)c2N1", "note": "(configuration not stated)", "survival": "89%"},
      {"smiles": "CCCCC(=O)N1c2ccccc2C(C)(c2ccccc2)CC1(C)C", "note": "(configuration not stated)", "survival": "-3% (active)"},
      {"smiles": "CCc1ccc(CNC(=O)c2ccc(-c3nc(CS(=O)(=O)c4ccccc4)c(C)o3)cc2)cc1", "survival": "54%"},
      {"smiles": "CCC(C(=O)Nc1cc(-c2nc3cccnc3s2)ccc1C)c1ccccc1", "note": "(configuration not stated)", "survival": "37% (active)"},
      {"smiles": "CCC(=O)N1CCc2cc(Br)cc(S(=O)(=O)N3CCCC(C(=O)NCc4ccccc4)C3)c21", "note": "(configuration not stated)", "survival": "107%"},
      {"smiles": "Cc1ccc(Cn2ccc(NC(=O)c3cc(-c4ccc(Cl)c(Cl)c4)on3)n2)cc1", "survival": "45% (active)"},
      {"smiles": "CCOC(=O)c1[nH]c(C)c(CCC(=O)NCc2cccc(Cl)c2)c1C", "survival": "76%"},
      {"smiles": "Cc1ccc(C)c(N2CCN(C(=O)c3cc(S(=O)(=O)N4CCCC4)cn3C)CC2)c1", "survival": "64%"},
      {"smiles": "Cc1nc(C)c(CCNS(=O)(=O)c2ccc(F)cc2)s1", "survival": "119%"},
      {"smiles": "Cc1cc(C)cc(NC(=O)CSc2nc3ncccc3[nH]2)c1", "survival": "76%"},
      {"smiles": "Cc1ccccc1CNC(=O)CN1C(=O)C2CCCCN2c2ccc(C(=O)N3CCCC3)cc21", "note": "(configuration not stated)", "survival": "76%"},
      {"smiles": "O=C(NC1CCCCC1)c1ccc(CSc2nc3cccnc3n2Cc2ccc(F)cc2)cc1", "survival": "25% (active)"},
      {"smiles": "COc1cccc(CNC(=O)CN(C)S(=O)(=O)c2ccc3[nH]c4c(c3c2)CCCC4)c1", "survival": "75%"},
      {"smiles": "C=Cc1ccc(Cn2nc(-c3ccc(C)c(S(=O)(=O)N(CC)CC)c3)ccc2=O)cc1", "survival": "53%"},
      {"smiles": "Cc1cccc2nc(-c3cccnc3)c(Nc3ccc(C(C)C)cc3)n12", "survival": "70%"},
      {"smiles": "COc1ccc(-c2cc(-c3ccccc3)nc(SCC(=O)CC(=O)OC(C)C)c2C#N)cc1", "survival": "55%"},
      {"smiles": "COc1ccc(-c2n[nH]c3c2C(c2ccc(Cl)cc2Cl)NC3=O)cc1", "note": "(configuration not stated)", "survival": "-12% (active)"},
      {"smiles": "Cc1ccc(OCC(=O)Nc2nc(-c3ccc(Br)cc3)ns2)cc1C", "survival": "110%"},
      {"smiles": "O=C(COc1ccc2oc3c(c2c1)CCCC3)Nc1cccc(Br)c1", "survival": "27% (active)"},
      {"smiles": "COc1cc(NC(=O)C2CCN(S(=O)(=O)c3ccc4c(c3)oc(=O)n4C)CC2)cc(OC)c1", "survival": "102%"},
      {"smiles": "Cc1cc2oc(C(=O)N(Cc3ccc(Cl)cc3)Cc3ccco3)c(C)c2cc1Cl", "survival": "64%"},
      {"smiles": "COc1ccc(C(=O)c2cn(Cc3ccc(F)cc3)c3ccc(C)cc3c2=O)cc1", "survival": "24% (active)"},
      {"smiles": "CC1=C(C(=O)Nc2ccc(Cl)cc2)C(c2cccs2)n2nc(SCc3cccc(Cl)c3)nc2N1", "note": "(configuration not stated)", "survival": "89%"},
      {"smiles": "Cc1cccc(NC(=O)COC(=O)CCCC2=NS(=O)(=O)c3ccccc3N2)c1", "survival": "-2% (active)"},
      {"smiles": "CCCS(=O)(=O)N1CC(=O)N(c2cccc(Cl)c2C)C(C)(C(=O)NC2CCCC2)C1", "note": "(configuration not stated)", "survival": "99%"},
      {"smiles": "Cc1cc(=O)c2cc(Br)ccc2[nH]1", "survival": "71%"},
      {"smiles": "O=C(Nc1cccnc1N1CCOCC1)c1cc2ccccc2oc1=O", "survival": "79%"},
      {"smiles": "Cc1ccc(-c2ccc(=O)n(CC(=O)Nc3ccc(F)c(Cl)c3)n2)cc1C", "survival": "82%"},
      {"smiles": "CCn1c2ccccc2c2cc(CN3CCN(Cc4cc(OC)c(O)c(OC)c4)CC3)ccc21", "survival": "43% (active)"},
      {"smiles": "CCOC(=O)c1ccc(NC(=O)Cn2nnc(-c3ccc(C(F)(F)F)cc3)n2)cc1", "survival": "87%"},
      {"smiles": "CCCCNC(=O)c1ccc2c(=O)n(-c3ccccc3)c(=O)[nH]c2c1", "survival": "80%"},
      {"smiles": "Cc1ccc(C)c(CSc2cn(CCNC(=O)c3cccs3)c3ccccc23)c1", "survival": "71%"},
      {"smiles": "CCc1ccc(NC(=O)N(Cc2c[nH]c3ccccc23)C2CCCCCC2)cc1", "survival": "102%"},
      {"smiles": "CCOc1ccc(-c2cc(C(=O)N3CCN(S(=O)(=O)c4cc(Cl)ccc4OC)CC3)[nH]n2)cc1", "survival": "73%"},
      {"smiles": "CCc1cccc(NC(=O)Cn2c(=O)n(CC3CCC(C(=O)NC)CC3)c(=O)c3sccc32)c1", "note": "(configuration not stated)", "survival": "83%"},
      {"smiles": "COc1ccc(CC(C(=O)O)c2ccccc2)cc1", "note": "(configuration not stated)", "survival": "65%"},
      {"smiles": "Cc1cccc(NC(=O)CSc2nc3c([nH]c4ccccc43)c(=O)n2C)c1C", "survival": "80%"},
      {"smiles": "O=C(NCc1ccccc1)C1CCN(S(=O)(=O)Cc2ccccc2)CC1", "survival": "98%"},
      {"smiles": "O=C(Cc1csc2nc(-c3ccccc3)cn12)NCc1ccc(F)cc1", "survival": "90%"},
      {"smiles": "O=C(Nc1cccc(-c2nc3ccccc3o2)c1)C(F)(F)F", "survival": "61%"},
      {"smiles": "CCOC(=O)c1cc2c(=O)n3ccccc3nc2n(CC2CCCO2)c1=NC(=O)c1ccccc1F", "note": "(configuration not stated)", "survival": "44% (active)"},
      {"smiles": "CCN(c1ccc(Cl)cc1)S(=O)(=O)c1nnc(NC(=O)C(C)C)s1", "survival": "84%"},
      {"smiles": "Cc1ccc2nc(/C(C#N)=C/c3ccc(-c4ccc(C(=O)OC(C)C)cc4)o3)[nH]c2c1", "survival": "36% (active)"},
      {"smiles": "O=C(Nc1cc2c(cc1C(=O)c1ccccc1Br)OCCO2)c1ccccc1", "survival": "68%"},
      {"smiles": "CCCCc1cc(O)c(CCCC)c(O)c1", "survival": "12% (active)"},
      {"smiles": "Cn1c(=O)nc2n(-c3ccc(Cl)c(Cl)c3)c3cc(Cl)ccc3cc-2c1=O", "survival": "87%"}
    ]}
  ]
}
